By AC50 is commonly meant the concentration giving half of the maximal activity seen.

Calls of active or inactive are those of the source. How the source made its calls: active means hit-call score of the fitted dose curve at least 0.9, where 1 is the maximum; inactive means score below 0.9.

What all share (details): mRNA level, 48 h; actives raise or lower the signal
Read-out in test [1]: cysteine-aspartic acid protease (CASP8), CASP8 (gene 841)
In words: LTEA_HepaRG_CASP8: Life Technologies and Expression Analysis (LTEA) Assay for cysteine-aspartic acid protease (CASP8) using HepaRG (AID 2283480). In a few lines: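 qRT-PCR readout of CASP8 mRNA, normalized to three housekeeping genes, after 48 h chemical exposure of HepaRG cells; 8-point half-log series, top 100 uM, 0.5% DMSO vehicle. Bidirectional curve fitting against DMSO baseline.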

Read-out in test [2]: Cytochrome P450 (CYP2B6), CYP2B6 (gene 1555)
In words: LTEA_HepaRG_CYP2B6: Life Technologies and Expression Analysis (LTEA) Assay for Cytochrome P450 (CYP2B6) using HepaRG (AID 2283481). An outline of the steps: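 Using 48 h treatment of HepaRG cells in serum-free induction medium, concentrations spanned half-log steps from 100 uM in 0.5% DMSO vehicle. CYP2B6 mRNA induction or loss is scored by qRT-PCR against DMSO.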

Read-out in test [3]: Cytochrome P450 2C19 (Homo sapiens) (UniProt P33261)
In words: LTEA_HepaRG_CYP2C19: Life Technologies and Expression Analysis (LTEA) Assay for CYP2C19 using HepaRG (AID 2283482). In a few lines: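 Human HepaRG liver cells received test chemicals for 48 h (highest 100 uM, half-log dilutions in 0.5% DMSO). CYP2C19 mRNA induction or loss is read by multiplexed qRT-PCR and fitted in both directions versus vehicle.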

Read-out in a further test: CYP2C8 (gene 1558)
In words: LTEA_HepaRG_CYP2C8: Life Technologies and Expression Analysis (LTEA) Assay for CYP2C8 using HepaRG (AID 2283483). An outline of the steps: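 HepaRG (human liver line), 48 h chemical exposure, 8-pt half-log series from 100 uM, 0.5% DMSO vehicle. Readout: CYP2C8 transcript by qRT-PCR, housekeeping-normalized. Bidirectional fit vs DMSO baseline.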

Read-out in a further test: CYP2C9 (gene 1559)
In words: LTEA_HepaRG_CYP2C9: Life Technologies and Expression Analysis (LTEA) Assay for CYP2C9 using HepaRG (AID 2283484). An outline of the steps:
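HepaRG, 48 h dosing, 8-pt half-log series, top 100 uM, 0.5% DMSO vehicle. Read-out: CYP2C9 transcript by TaqMan qRT-PCR, housekeeping-normalized (ACTB/GAPDH/POLR2A). Gain or loss fitted vs DMSO baseline.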

Read-out in another test: CYP2E1 (gene 1571)
In words: LTEA_HepaRG_CYP2E1: Life Technologies and Expression Analysis (LTEA) Assay for CYP2E1 using HepaRG (AID 2283485). An outline of the steps:
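Readout is qRT-PCR of CYP2E1 mRNA, normalized to three housekeeping genes and fitted bidirectionally against 0.5% DMSO. HepaRG cells were dosed 48 h at eight concentrations, highest 100 uM with half-log dilutions.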

Read-out in another test: CYP4A11 (gene 1579)
In words: LTEA_HepaRG_CYP4A11: Life Technologies and Expression Analysis (LTEA) Assay for CYP4A11 using HepaRG (AID 2283486). An outline of the steps: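 Readout is CYP4A11 mRNA induction or suppression (qRT-PCR, ACTB/GAPDH/POLR2A normalization) in human HepaRG cells after 48 h chemical treatment, concentrations to 100 uM in 0.5% DMSO, fitted bidirectionally against vehicle.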

Read-out in test [4]: Cytochrome P450 3A4 (Homo sapiens) (UniProt P08684)
In words: LTEA_HepaRG_CYP3A4: Life Technologies and Expression Analysis (LTEA) Assay for CYP3A4 using HepaRG (AID 2283487). In a few lines: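 In a human hepatic line (HepaRG), duplicate wells were treated 48 h with up to 100 uM chemical in half-log dilutions. Endpoint: CYP3A4 mRNA induction or loss relative to 0.5% DMSO vehicle, by qRT-PCR.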

Read-out in test [5]: DNA damage-inducible transcript 3 (DDIT3), DDIT3 (gene 1649)
In words: LTEA_HepaRG_DDIT3: Life Technologies and Expression Analysis (LTEA) Assay for DNA damage-inducible transcript 3 (DDIT3) using HepaRG (AID 2283488). An outline of the steps: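 Cells are human HepaRG liver cells treated for 48 h with eight half-log concentrations up to 100 uM in 0.5% DMSO. Transcript levels come from qRT-PCR normalized to three housekeeping genes, with activity fitted in both directions relative to vehicle.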

Sequence of Cytochrome P450 2C19 (Homo sapiens) (P33261 whole entry, looked up): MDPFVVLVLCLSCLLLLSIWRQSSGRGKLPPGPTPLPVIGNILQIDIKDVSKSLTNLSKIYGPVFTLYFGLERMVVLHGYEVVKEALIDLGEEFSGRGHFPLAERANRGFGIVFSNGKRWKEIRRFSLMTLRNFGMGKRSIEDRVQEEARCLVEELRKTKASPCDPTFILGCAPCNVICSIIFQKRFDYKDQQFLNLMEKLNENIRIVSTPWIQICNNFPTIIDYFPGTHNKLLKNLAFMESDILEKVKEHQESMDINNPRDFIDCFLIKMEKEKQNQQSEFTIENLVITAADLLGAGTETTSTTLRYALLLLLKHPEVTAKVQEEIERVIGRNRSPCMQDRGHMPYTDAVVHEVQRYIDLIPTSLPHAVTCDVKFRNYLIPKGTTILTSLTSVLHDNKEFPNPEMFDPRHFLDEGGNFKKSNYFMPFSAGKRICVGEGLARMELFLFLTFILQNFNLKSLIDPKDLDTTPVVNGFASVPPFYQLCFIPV
Sequence of Cytochrome P450 3A4 (Homo sapiens) (P08684 whole entry, looked up): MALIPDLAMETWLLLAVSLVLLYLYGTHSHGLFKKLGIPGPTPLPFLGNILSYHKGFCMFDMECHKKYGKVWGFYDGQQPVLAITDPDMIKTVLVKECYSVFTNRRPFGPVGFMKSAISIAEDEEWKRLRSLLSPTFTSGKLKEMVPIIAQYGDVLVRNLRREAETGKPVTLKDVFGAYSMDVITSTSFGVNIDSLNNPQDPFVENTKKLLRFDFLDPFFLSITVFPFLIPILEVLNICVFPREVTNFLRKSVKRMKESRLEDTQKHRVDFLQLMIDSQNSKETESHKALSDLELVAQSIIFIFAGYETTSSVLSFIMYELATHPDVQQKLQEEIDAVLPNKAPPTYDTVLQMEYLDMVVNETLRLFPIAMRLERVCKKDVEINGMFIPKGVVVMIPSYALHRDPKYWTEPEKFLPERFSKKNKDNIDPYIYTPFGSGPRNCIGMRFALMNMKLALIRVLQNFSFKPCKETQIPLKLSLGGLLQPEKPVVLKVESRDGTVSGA

For the compound `O=C(O)Cc1cc(I)c(Oc2cc(I)c(O)c(I)c2)c(I)c1`, the AC50 in [1] is 56.7 µM (active); in test [2] it was 55.3 µM (active); in test [3] it was 62.7 µM (active); with CYP2C8 (gene 1558), 61.5 µM (active); in the test with CYP2C9 (gene 1559), 53.8 µM (active); with CYP2E1 (gene 1571), 6.65 µM (active). For the same compound, the AC50 with CYP4A11 (gene 1579) was 53.2 µM (active); in test [4] it was 50.7 µM (active); in [5] it was 51.9 µM (active).

For `ClC1=C(Cl)C(Cl)(Cl)C(Cl)=C1Cl`, the compound was called inactive (in [1]; in test [2]; in [3]; with CYP2C8 (gene 1558); with CYP2C9 (gene 1559); in the test with CYP2E1 (gene 1571)). Also, the compound was classed as inactive (with CYP4A11 (gene 1579); in test [4]; in test [5]).

Take `O=C(O)c1ccccc1C(c1ccc(O)cc1)c1ccc(O)cc1`: the compound was called inactive (in test [1]; with CYP2C8 (gene 1558); in the test with CYP2C9 (gene 1559); with CYP2E1 (gene 1571); with CYP4A11 (gene 1579); in [4]). For the same compound, in test [5], the outcome was inactive. In [2], the AC50 was 3.65 µM (active).

Turning to `CC[C@H](c1ccc(O)cc1)[C@@H](CC)c1ccc(O)cc1`, the result (in test [1]; with CYP2C8 (gene 1558); with CYP2C9 (gene 1559); in test [5]) was inactive. Also, the AC50 in test [2] is 79.4 µM (active); in the test with CYP2E1 (gene 1571) it was 87.9 µM (active); with CYP4A11 (gene 1579), 76.7 µM (active).

With `CCCCC(CC)COC(=O)CCCCC(=O)OCc1ccccc1` (configuration not stated), the outcome (in test [1]; in test [2]; with CYP2C8 (gene 1558); in the test with CYP2C9 (gene 1559); in the test with CYP2E1 (gene 1571); with CYP4A11 (gene 1579)) was inactive. In addition, the compound was called inactive in [4] and in test [5].

Consider `c1ccc2c(c1)ccc1ccccc12`, for which the compound was classed as inactive (in test [1]; with CYP4A11 (gene 1579); in test [5]). Further, the AC50 in test [2] is 5.8 µM (active); with CYP2C8 (gene 1558), 12.7 µM (active); in the test with CYP2C9 (gene 1559), 6.12 µM (active); in the test with CYP2E1 (gene 1571) it was 10.1 µM (active); in [4], 7.1 µM (active).

In the case of `CC(C)(C)c1ccc(O)c(C(C)(C)C)c1`, the call (in [1]; in test [2]; in [3]; with CYP2C8 (gene 1558); with CYP2C9 (gene 1559); in the test with CYP2E1 (gene 1571)) was inactive. The outcome (in the test with CYP4A11 (gene 1579); in test [5]) was inactive. Further, the AC50 in test [4] was 50 µM (active).

With `NC(=O)N1C(=O)C(C(=O)c2cc(Cl)cs2)c2cc(F)c(Cl)cc21` (configuration not stated), the AC50 in test [1] was 19.2 µM (active); in test [2] it was 16.3 µM (active); in test [3], 22.4 µM (active); with CYP2C8 (gene 1558), 50 µM (active); with CYP2C9 (gene 1559), 22.4 µM (active); with CYP2E1 (gene 1571) it was 13.2 µM (active). For the same compound, the figures for the AC50 in [4] and in [5] were 24.6 µM (active) and 22.9 µM (active), respectively.

`C#C[C@]1(O)CC[C@H]2[C@@H]3CCC4=CC(=O)CC[C@@H]4[C@H]3CC[C@@]21C`: the compound was called inactive in test [1] and in test [5]. The AC50 in [2] was 9.72 µM (active); with CYP2C8 (gene 1558), 6.29 µM (active); with CYP2E1 (gene 1571) it was 0.124 µM (active); in the test with CYP4A11 (gene 1579), 0.0465 µM (active).

With `COC(=O)CCCCC(=O)OC`, the compound was called inactive (in [1]; in [2]; with CYP2C8 (gene 1558); with CYP2C9 (gene 1559); in the test with CYP2E1 (gene 1571); in the test with CYP4A11 (gene 1579)). Besides, the compound was called inactive in [4] and in [5].

With `Cc1cc(C)c(O)c(C)c1`, the result (in [1]; in the test with CYP4A11 (gene 1579); in test [5]) was inactive. The AC50 was 3.65 µM (active) in [2]; 9.18 µM (active) in test [3]; 5.03 µM (active) with CYP2C8 (gene 1558); 6.31 µM (active) with CYP2C9 (gene 1559); 13.4 µM (active) with CYP2E1 (gene 1571); 13.7 µM (active) in [4].

Regarding `c1ccc2cc3c(ccc4ccccc43)cc2c1`, the compound was called inactive in [1]. Moreover, the AC50 is 9.39 µM (active) in test [2]; 13.7 µM (active) in the test with CYP2C8 (gene 1558); 11.8 µM (active) with CYP2C9 (gene 1559); 22.3 µM (active) with CYP2E1 (gene 1571); 32.8 µM (active) with CYP4A11 (gene 1579); 3.99 µM (active) in [4]. For the same compound, the AC50 in test [5] was 17.7 µM (active).

In the case of `CCCOc1sc(C(=O)N2CCC(c3cc(CN)ccc3F)CC2)c(C)c1Br`, the call (in test [1]; with CYP2C8 (gene 1558); in the test with CYP2C9 (gene 1559); in the test with CYP2E1 (gene 1571); with CYP4A11 (gene 1579); in [4]) was inactive. For the same compound, the call in test [5] was inactive. For the same compound, in test [2], the AC50 is 1.96 µM (active).

In the case of `COCC(C)O` (configuration not stated), the compound was called inactive (in test [1]; in [2]; in the test with CYP2C8 (gene 1558); with CYP2C9 (gene 1559); with CYP2E1 (gene 1571); with CYP4A11 (gene 1579)). The compound was classed as inactive in test [4] and in test [5].

For the compound `OCCC(F)(F)C(F)(F)C(F)(F)C(F)(F)C(F)(F)C(F)(F)C(F)(F)C(F)(F)F`, the result (in test [1]; in [2]; with CYP2C8 (gene 1558); with CYP2C9 (gene 1559); with CYP2E1 (gene 1571); in the test with CYP4A11 (gene 1579)) was inactive. The compound was called inactive in test [4] and in [5].

Regarding `OCCC(F)(F)C(F)(F)C(F)(F)C(F)(F)C(F)(F)C(F)(F)F`, the compound was classed as inactive (in test [1]; in test [2]; with CYP2C8 (gene 1558); in the test with CYP2C9 (gene 1559); in the test with CYP2E1 (gene 1571); with CYP4A11 (gene 1579)). Also, the compound was called inactive in test [4] and in test [5].

As for `C[C@@H]1C[C@H]2[C@@H]3CCC4=CC(=O)C=C[C@]4(C)[C@@]3(F)[C@@H](O)C[C@]2(C)[C@@]1(O)C(=O)COP(=O)(O)O`, the outcome (in [1]; in test [2]; with CYP2C8 (gene 1558); in the test with CYP2C9 (gene 1559); in the test with CYP4A11 (gene 1579); in test [5]) was inactive. Besides, the values for the AC50 (with CYP2E1 (gene 1571); in test [4]) were 25 µM (active) and 9.66 µM (active), respectively.
